Experimental data from the supplement of paper PMC7156485.

What was measured:
Settings in all cases: concentration: 10 µM; 24 h
HCC1569 [1] = experiment: cell number relative to DMSO (% of DMSO); higher = more cells (less growth inhibition / toxicity)
Method in brief: (§1)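 For HCC1569 and TDF cells, compounds at 10 µM were applied for 24 h at 37 °C in triplicate in 384-well plates. Cells were fixed in 3.7% formaldehyde, stained for H1.0 and with DAPI, and imaged at ×10 over six fields per well. The endpoint, H1.0 nuclear intensity or cell number, is shown as percent of the plate control using the median of replicates. Positional effects were smoothed for HCC1569 only.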

TDF [2] = experiment: as above
Method in brief: as §1

TDF [3] = experiment: H1.0 immunofluorescence intensity relative to DMSO (% of DMSO); higher = stronger H1.0 induction, active = 120 or more
Method in brief: as §1

HCC1569 [4] = experiment: H1.0 immunofluorescence intensity relative to DMSO (% of DMSO); higher = stronger H1.0 induction, active = 140 or more
Method in brief: as §1
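Wherever H1.0 immunofluorescence intensity relative to DMSO is given: TDF is a line of transformed human dermal fibroblasts of mesenchymal origin.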
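Wherever cell number relative to DMSO is given: TDF denotes transformed human dermal fibroblasts of mesenchymal origin.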

| Structure (SMILES) | cell number (HCC1569 [1]) | cell number (TDF [2]) | H1.0 immunofluorescence intensity (TDF [3]) | H1.0 immunofluorescence intensity (HCC1569 [4]) |
| --- | --- | --- | --- | --- |
| COc1ccc2cc(C(C)C(=O)[O-])ccc2c1.[Na+] (single isomer, unassigned; (-)) [(-)-Naproxen sodium] | 105 | 93.1 | 96.1 (inactive) | 102 (inactive) |
| Cn1nnc2c(C(N)=O)ncn2c1=O [Temozolomide] | 105 | 91.4 | 105 (inactive) | 101 (inactive) |
| CCC1OC(=O)C(C)C(OC2CC(C)(OC)C(O)C(C)O2)C(C)C(OC2OC(C)CC(N(C)C)C2O)C(C)(O)CC(C)C(=NOCOCCOC)C(C)C(O)C1(C)O (stereo unspecified) [Roxithromycin] | 106 | 98.4 | 95.2 (inactive) | 92.1 (inactive) |
| O.O=P(O)(O)C(O)(Cn1ccnc1)P(=O)(O)O | 99.2 | 94 | 94.5 (inactive) | 102 (inactive) |
| CC(N)(Cc1ccc(O)c(O)c1)C(=O)O (stereo unspecified) [Methyldopa] | 107 | 100 | 102 (inactive) | 94 (inactive) |
| CN=C(NC#N)NCCSCc1csc(N=C(N)N)n1 [Tiotidine] | 102 | 88.1 | 105 (inactive) | 99.1 (inactive) |
| CCN1CCCC1CNC(=O)c1cc(S(N)(=O)=O)ccc1OC (racemic) | 106 | 118 | 98.8 (inactive) | 99.3 (inactive) |
| O=C1OC(CN2CCOCC2)CN1/N=C/c1ccc([N+](=O)[O-])o1 (stereo unspecified) | 102 | 96.5 | 96.7 (inactive) | 104 (inactive) |
| CC(C)c1ccc2c(c1)c(SC(C)(C)C)c(CC(C)(C)C(=O)[O-])n2Cc1ccc(Cl)cc1.[Na+] | 102 | 108 | 91.8 (inactive) | 91.2 (inactive) |
